This note sets out measurements from PubChem BioAssay (Tox21).

Inconclusive results are not listed. Calls of active or inactive are those of the source. Unless noted, calls come from the whole dose curve; as a rule, active = well fitted curve in the direction sought with a large enough effect in the repeat runs; inconclusive = weak or mixed curves; inactive = no such curve, though single readings can be large; an effect the other way counts as inactive or inconclusive.

Experiment [1] is described as follows: qHTS assay to identify aromatase inhibitors - cell viability counter screen (AID 743084;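 note: cells stimulated with testosterone during compound exposure; nearly all actives have a fitted effect of over 55% in size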). (qHTS replaces the single test concentration by a dilution series.)
The nature of experiment [2]: qHTS assay to identify small molecule that activate the aryl hydrocarbon receptor (AhR) signaling pathway - cell viability counter screen (AID 743086).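 Note: HepG2 liver cells carrying the AhR DRE luciferase reporter; series mostly up to about 70 µM; nearly all actives have a fitted effect of over 45% in size.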 In outline: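 HepG2-AhR-luc (HG2L7.5c1) cells, 4000/well, were preincubated 5 h at 37C, exposed to compound in qHTS format for 24 hr at 37C, then given CellTiter-Fluor for 30 min; viability was read as fluorescence in the reporter wells.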

A short description of experiment [3]: qHTS assay for small molecule agonists of the antioxidant response element (ARE) signaling pathway (AID 743202; active = well fitted activation curve with a large enough effect in the signal ratio in the repeat runs, not every such curve was filed as active; the % refers to the signal ratio; note: potency is the fitted concentration of half-maximal effect). In outline:
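Following a 16 h, 37 C exposure of reporter HepG2 cells (ARE-driven beta-lactamase, 2,000 cells/well) to compounds, FRET substrate was applied for 2 h at room temperature and fluorescence intensity recorded.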

Experiment [4] can be described thus: qHTS assay for small molecule agonists of the antioxidant response element (ARE) signaling pathway - cell viability counter screen (AID 743203; calls by dose curve; note: nearly all actives have a fitted effect of over 55% in size). In outline: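 Viability counter screen: CellTiter-Glo luminescence, read after 30 min at room temperature, in ARE-bla HepG2 wells. Compound exposure lasted 16 h at 37C/5% CO2, following a 5 h pre-incubation of the cells after plating.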

Experiment [5] in a line: qHTS assay for small molecule activators of the heat shock response signaling pathway - cell viability counter screen (AID 743209). Note: nearly all actives have a fitted effect of over 50% in size. In outline:
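Cytotoxicity counter screen run in the same wells as the heat-shock bla reporter assay: HeLa HSE-bla cells, 5 h compound exposure at 37 C, viability read by CellTiter-Glo luminescence.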

Experiment [6] is described as follows: qHTS assay for small molecule activators of the heat shock response signaling pathway (AID 743210; active = well fitted activation curve with a large enough effect in the signal ratio in the repeat runs, with a control signal flat, not every such curve was filed as active; the % refers to the signal ratio; note: series mostly up to about 63 µM). Put shortly: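 Heat shock element–beta-lactamase HeLa reporter cells; qHTS with compounds for 5 h at 37 C; detection by FRET substrate fluorescence after 2.5 h at RT.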
A short description of experiment [7]: qHTS assay to identify small molecule agonists of the peroxisome proliferator-activated receptor delta (PPARd) signaling pathway - cell viability counter screen (AID 743211). Note: nearly all actives have a fitted effect of over 55% in size. In outline:
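Multiplexed format: after the 2 h room-temperature LiveBLAzer B/G FRET step, CellTiter-Glo was added to the same wells. Luminescence after 30 min gave cell viability; compound exposure was 17 h at 37C.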

The target of experiment [8] is Peroxisome proliferator-activated receptor delta (Homo sapiens) (UniProt Q03181). The experiment can be described thus: qHTS assay to identify small molecule agonists of the peroxisome proliferator-activated receptor delta (PPARd) signaling pathway (AID 743212; calls by dose curve; note: potency is the fitted concentration of half-maximal effect). Put shortly:
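Beta-lactamase reporter read by fluorescence (LiveBLAzer B/G FRET, 2 h, room temperature). Test agents, in DMSO, incubated at 37 C with PPARd-bla HEK293H cells.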

Experiment [9] is described as follows: qHTS assay to identify small molecule antagonists of the peroxisome proliferator-activated receptor delta (PPARd) signaling pathway - cell viability counter screen (AID 743213). Note: nearly all actives have a fitted effect of over 50% in size. Put shortly: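 Viability counter-screen, qHTS format: PPARd-bla HEK293H, L165041 300 nM final, 17 h compound exposure at 37 C, CellTiter-Glo luminescence after 30 min RT.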
The target of experiment [10] is Peroxisome proliferator-activated receptor delta (Homo sapiens) (UniProt Q03181). The experiment can be described thus: qHTS assay to identify small molecule antagonists of the peroxisome proliferator-activated receptor delta (PPARd) signaling pathway (AID 743215; active = well fitted inhibition curve with a large enough effect in the signal ratio in the repeat runs, not every such curve was filed as active; the % refers to the signal ratio;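 note: cells stimulated with agonist L165041 at 300 nM final during compound exposure; series mostly up to about 62 µM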). Put shortly: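 Agonist L165041 (300 nM final) added with compound to PPARd-bla HEK293H UAS-bla reporter cells; 17 h incubation at 37 C. Read-out: LiveBLAzer FRET substrate, 2 h at room temperature, fluorescence intensity.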

Experiment [11] is described as follows: qHTS assay to identify small molecule agonists of the farnesoid-X-receptor (FXR) signaling pathway - cell viability counter screen (AID 743218). Note: nearly all actives have a fitted effect of over 45% in size. In outline:
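Viability counter screen in the same wells: CellTiter-Glo luminescence, 30 min room-temperature incubation, measured after the beta-lactamase read. Cells were GeneBLAzer FXR-UAS-bla HEK 293T, compound-treated 16 h at 37C.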

In experiment [12] the target is Vitamin D3 receptor (Homo sapiens) (UniProt P11473). The experiment is described as follows: qHTS assay to identify small molecule agonists of the vitamin D receptor (VDR) signaling pathway (AID 743222; calls by dose curve). In outline:
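Agonist mode, beta-lactamase reporter: fluorescence from LiveBLAzer B/G FRET substrate (2 h, room temperature) read after 16 h compound treatment at 37 C of VDR-bla cells, which were pre-incubated 4 h after seeding.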

In experiment [13] the target is Peroxisome proliferator-activated receptor gamma (Homo sapiens) (UniProt P37231). The experiment can be described thus: qHTS assay to identify small molecule antagonists of the peroxisome proliferator-activated receptor gamma (PPARg) signaling pathway (AID 743191; calls by dose curve; note: series mostly up to about 63 µM; nearly all actives have a fitted effect of over 30% in size). Put shortly:
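GeneBLAzer PPARg UAS-bla HEK293H cells carrying a UAS-driven beta-lactamase reporter were plated at 3000 cells/well, preincubated 5 h at 37C, then given compound for 17 h at 37C; LiveBLAzer B/G FRET substrate was read after 1 h at room temperature.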

Experiment [14] is described as follows: qHTS assay to identify small molecule antagonists of the peroxisome proliferator-activated receptor gamma (PPARg) signaling pathway - cell viability counter screen (AID 743194). Note: nearly all actives have a fitted effect of over 55% in size. Note: potency is the fitted concentration of half-maximal effect. In outline: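 PPARg-UAS-bla HEK293H cells were plated, rested 5 h at 37 C, then treated with compounds plus rosiglitazone (50 nM final) for 17 h at 37 C; viability was then read by CellTiter-Glo luminescence after 30 min at room temperature.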

In experiment [15] the target is Vitamin D3 receptor (Homo sapiens) (UniProt P11473). The experiment can be described thus: qHTS assay to identify small molecule antagonists of the vitamin D receptor (VDR) signaling pathway (AID 743223; active = well fitted inhibition curve with a large enough effect in the signal ratio in the repeat runs, not every such curve was filed as active; the % refers to the signal ratio). Put shortly: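 After VDR-bla cells are plated and left 4 h at 37C, DMSO-dissolved compounds and 3 nM (final) calcitriol agonist are added. Incubation continues 16 h at 37C; FRET beta-lactamase substrate then develops 2 h at room temperature.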

Experiment [16] addresses Bile acid receptor (Homo sapiens) (UniProt Q96RI1). The experiment is described as follows: qHTS assay to identify small molecule antagonists of the farnesoid-X-receptor (FXR) signaling pathway (AID 743217; active = well fitted inhibition curve with a large enough effect in the signal ratio in the repeat runs, not every such curve was filed as active; the % refers to the signal ratio). Put shortly: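 Antagonist mode: chenodeoxycholic acid at 50 uM final stimulates a UAS-driven beta-lactamase reporter in HEK 293T FXR-bla cells during 16 h, 37C compound exposure. Read-out is FRET substrate fluorescence after 2 h at room temperature.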

For experiment [17] the target is unchanged. The experiment can be described thus: qHTS assay to identify small molecule agonists of the farnesoid-X-receptor (FXR) signaling pathway (AID 743220; active = well fitted activation curve with a large enough effect in the signal ratio in the repeat runs, not every such curve was filed as active; the % refers to the signal ratio). In outline:
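FXR-UAS-bla HEK 293T cells carrying a UAS-driven beta-lactamase reporter were plated for 5 h at 37C/5% CO2, then exposed to DMSO-dissolved Tox21 10K compounds for 16 h at 37C. A LiveBLAzer B/G FRET substrate was loaded for 2 h at room temperature before fluorescence reading.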

Experiment [18] in a line: qHTS assay to identify small molecule antagonists of the farnesoid-X-receptor (FXR) signaling pathway - cell viability counter screen (AID 743221; active = well fitted cell-killing curve with a large enough effect in the repeat runs, not every such curve was filed as active; note: nearly all actives have a fitted effect of over 50% in size; note: potency is the fitted concentration of half-maximal effect). Put shortly: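 CellTiter-Glo, 30 min RT, luminescence; same wells as the LiveBLAzer FRET read. Cells: FXR-UAS-bla HEK 293T. Treatment: compound with chenodeoxycholic acid 50 uM final, 16 h at 37 C.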
The target in experiment [19] is Aryl hydrocarbon receptor (Homo sapiens) (UniProt P35869). The experiment can be described thus: qHTS assay to identify small molecule that activate the aryl hydrocarbon receptor (AhR) signaling pathway (AID 743085). Note: potency is the fitted concentration of half-maximal effect; nearly all actives have a fitted effect of over 15% in size. Put shortly:
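Reporter assay in engineered HepG2 line HG2L7.5c1, whose plasmid carries twenty dioxin responsive elements upstream of firefly luciferase. Treatment lasted 24 h at 37C; ONE-Glo luminescence gauged induction.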

The target in experiment [20] is Peroxisome proliferator-activated receptor gamma (Homo sapiens) (UniProt P37231). The experiment is described as follows: qHTS assay to identify small molecule agonists of the peroxisome proliferator-activated receptor gamma (PPARg) signaling pathway (AID 743094; active = well fitted activation curve with a large enough effect in the signal ratio in the repeat runs, not every such curve was filed as active; the % refers to the signal ratio). In outline:
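Agonist activity was taken from a beta-lactamase reporter (FRET substrate, 1 h at room temperature) in HEK293H cells carrying a PPARg UAS-bla construct. Compounds in DMSO were incubated 17 h at 37C after a 5 h cell pre-incubation.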

Bile acid receptor (Homo sapiens), sequence (Q96RI1 whole entry, looked up): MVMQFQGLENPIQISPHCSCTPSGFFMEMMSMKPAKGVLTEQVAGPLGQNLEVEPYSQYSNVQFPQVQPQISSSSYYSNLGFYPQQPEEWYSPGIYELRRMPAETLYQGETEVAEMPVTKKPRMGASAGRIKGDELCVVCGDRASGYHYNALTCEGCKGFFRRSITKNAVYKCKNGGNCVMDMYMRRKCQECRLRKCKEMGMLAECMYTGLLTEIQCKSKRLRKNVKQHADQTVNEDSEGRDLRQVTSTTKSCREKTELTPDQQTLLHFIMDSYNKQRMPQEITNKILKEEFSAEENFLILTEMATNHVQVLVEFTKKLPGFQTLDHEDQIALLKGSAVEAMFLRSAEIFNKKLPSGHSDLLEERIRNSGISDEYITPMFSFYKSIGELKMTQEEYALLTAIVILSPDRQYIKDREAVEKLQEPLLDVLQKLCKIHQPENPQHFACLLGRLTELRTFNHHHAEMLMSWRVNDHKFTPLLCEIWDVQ
Vitamin D3 receptor (Homo sapiens), sequence (P11473 whole entry, looked up): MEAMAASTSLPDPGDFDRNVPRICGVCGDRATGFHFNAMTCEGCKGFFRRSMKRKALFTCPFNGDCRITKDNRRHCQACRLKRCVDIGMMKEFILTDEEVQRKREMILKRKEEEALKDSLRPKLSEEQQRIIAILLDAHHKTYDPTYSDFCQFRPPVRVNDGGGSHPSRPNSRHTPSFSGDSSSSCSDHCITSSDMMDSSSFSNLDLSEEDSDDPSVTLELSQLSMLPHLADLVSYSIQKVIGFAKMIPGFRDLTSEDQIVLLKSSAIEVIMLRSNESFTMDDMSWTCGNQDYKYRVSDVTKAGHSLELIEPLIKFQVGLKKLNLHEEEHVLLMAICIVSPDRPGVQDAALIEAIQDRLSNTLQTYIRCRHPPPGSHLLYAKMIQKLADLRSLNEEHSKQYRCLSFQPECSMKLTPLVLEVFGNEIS
Peroxisome proliferator-activated receptor gamma (Homo sapiens), sequence (P37231 whole entry, looked up): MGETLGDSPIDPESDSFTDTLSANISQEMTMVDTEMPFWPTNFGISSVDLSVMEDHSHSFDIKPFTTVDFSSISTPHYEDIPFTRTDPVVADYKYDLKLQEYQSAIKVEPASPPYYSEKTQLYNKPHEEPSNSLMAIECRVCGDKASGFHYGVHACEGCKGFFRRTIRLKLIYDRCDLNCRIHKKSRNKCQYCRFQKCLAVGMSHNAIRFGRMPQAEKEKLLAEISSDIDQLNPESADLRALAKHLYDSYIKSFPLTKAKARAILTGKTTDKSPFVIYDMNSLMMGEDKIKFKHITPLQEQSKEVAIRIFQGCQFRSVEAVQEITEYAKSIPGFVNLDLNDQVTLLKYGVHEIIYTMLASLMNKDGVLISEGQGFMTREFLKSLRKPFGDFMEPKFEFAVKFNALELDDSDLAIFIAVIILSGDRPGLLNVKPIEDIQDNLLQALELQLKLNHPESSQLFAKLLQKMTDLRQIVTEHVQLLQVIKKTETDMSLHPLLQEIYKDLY
Peroxisome proliferator-activated receptor delta (Homo sapiens), sequence (Q03181 whole entry, looked up): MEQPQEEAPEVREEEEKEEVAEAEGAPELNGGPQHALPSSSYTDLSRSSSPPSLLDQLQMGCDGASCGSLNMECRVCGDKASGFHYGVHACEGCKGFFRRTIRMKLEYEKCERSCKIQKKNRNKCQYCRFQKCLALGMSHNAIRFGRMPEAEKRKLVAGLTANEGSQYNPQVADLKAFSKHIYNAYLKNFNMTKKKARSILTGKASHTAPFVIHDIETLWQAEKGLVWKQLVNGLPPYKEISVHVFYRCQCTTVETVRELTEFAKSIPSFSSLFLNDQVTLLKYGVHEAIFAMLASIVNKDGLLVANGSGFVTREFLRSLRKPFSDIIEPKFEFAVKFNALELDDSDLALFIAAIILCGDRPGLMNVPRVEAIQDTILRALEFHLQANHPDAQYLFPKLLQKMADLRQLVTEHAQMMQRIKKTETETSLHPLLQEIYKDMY
Aryl hydrocarbon receptor (Homo sapiens), sequence (P35869 whole entry, looked up): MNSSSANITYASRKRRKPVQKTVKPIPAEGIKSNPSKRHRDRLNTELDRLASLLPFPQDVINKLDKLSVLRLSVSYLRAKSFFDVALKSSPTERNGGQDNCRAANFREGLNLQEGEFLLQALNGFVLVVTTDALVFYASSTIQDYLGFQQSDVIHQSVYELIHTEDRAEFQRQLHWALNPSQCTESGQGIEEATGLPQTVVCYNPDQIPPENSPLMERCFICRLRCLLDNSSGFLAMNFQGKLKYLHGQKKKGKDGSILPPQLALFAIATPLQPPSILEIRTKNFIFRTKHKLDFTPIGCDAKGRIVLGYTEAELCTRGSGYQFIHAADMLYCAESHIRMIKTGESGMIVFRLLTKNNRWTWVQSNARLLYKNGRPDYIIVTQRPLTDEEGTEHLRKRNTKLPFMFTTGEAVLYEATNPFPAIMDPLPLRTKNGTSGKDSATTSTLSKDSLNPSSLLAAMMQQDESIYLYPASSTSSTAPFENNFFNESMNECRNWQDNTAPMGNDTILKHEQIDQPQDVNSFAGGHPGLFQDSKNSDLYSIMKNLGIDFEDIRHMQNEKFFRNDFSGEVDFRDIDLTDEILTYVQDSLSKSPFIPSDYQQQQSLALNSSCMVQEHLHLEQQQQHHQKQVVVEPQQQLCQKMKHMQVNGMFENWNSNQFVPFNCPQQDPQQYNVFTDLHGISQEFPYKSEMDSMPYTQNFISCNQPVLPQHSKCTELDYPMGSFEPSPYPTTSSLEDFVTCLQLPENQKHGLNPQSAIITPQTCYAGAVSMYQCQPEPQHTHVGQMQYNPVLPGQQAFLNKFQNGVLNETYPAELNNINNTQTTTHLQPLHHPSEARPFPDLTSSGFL

As to `CC(CO)CO`, the Potency entry in [1], in experiment [2], in experiment [3], in experiment [4], in experiment [5] and in experiment [6] was “inactive” in each case. The Potency result in experiment [7], in experiment [8], in experiment [9], in experiment [10], in [11] and in experiment [12] was “inactive” in each case.

Turning to `CCOC(=O)/C=C/C(=O)OCC`, the Potency entry in experiment [1], in [2], in experiment [13], in experiment [14], in experiment [4] and in [6] was “inactive” each time. Moreover, the Potency result in experiment [7], in experiment [8], in experiment [9], in experiment [10], in experiment [11] and in experiment [12] was “inactive” in each case. In addition, in experiment [15], the Potency result was “inactive”.

With `CCC(C)COC(C)=O` (stereo not drawn), the Potency entry in experiment [1], in [2], in [14], in [3], in experiment [4] and in [7] was “inactive” throughout. Further, the Potency entry in experiment [8], in experiment [9], in experiment [10], in experiment [16], in experiment [11] and in [17] was “inactive” in each case. Further, the Potency entry in experiment [18] was “inactive”.

Take `Cc1ccc2c(Br)cc(Br)c(O)c2n1`: the Potency is 13.3 µM (active) in experiment [19] and 23.7 µM (active) in experiment [14]. For the same molecule, the Potency result in experiment [2], in experiment [4], in experiment [5], in [7], in [8] and in [9] was “inactive” in each case. Moreover, the Potency result in [11], in experiment [18], in experiment [12] and in experiment [15] was “inactive” each time.

Take `CC=C(Cl)Cl`: the Potency entry in [1], in [2], in [13], in experiment [14], in experiment [3] and in experiment [4] was “inactive” in each case. The Potency entry in experiment [5], in [6], in experiment [7], in experiment [8], in experiment [9] and in experiment [10] was “inactive” in each case. Also, the Potency entry in experiment [15] was “inactive”.

In the case of `CCCCN1CCCC1C(=O)Nc1c(C)cc(C)cc1C` (stereo not drawn), the Potency entry in experiment [1], in experiment [2], in experiment [14], in experiment [3], in [4] and in experiment [7] was “inactive” throughout. For the same molecule, the Potency entry in experiment [11], in experiment [18] and in experiment [15] was “inactive” in each case.

Regarding `CCCCCCNC(=O)n1cc(F)c(=O)[nH]c1=O`, the Potency result in experiment [1], in experiment [2], in experiment [14], in experiment [4], in [5] and in experiment [6] was “inactive” in each case. The Potency result in experiment [7], in experiment [8], in [9], in experiment [10], in experiment [12] and in experiment [15] was “inactive” each time.

For the molecule `O=C1c2ccccc2C(=O)C1c1nc2ccccc2c(Br)c1O`, the Potency is 9.69 µM (active) in [19] and 1.54 µM (active) in [3]. Also, the Potency entry in experiment [2], in [20], in experiment [13], in experiment [14], in experiment [4] and in experiment [5] was “inactive” throughout. The Potency result in experiment [6], in experiment [7], in [8], in experiment [9], in experiment [10] and in [18] was “inactive” throughout. In addition, the Potency result in [15] is “inactive”.

As to `O=C(O)c1cccc(-c2noc(-c3ccccc3F)n2)c1`, the Potency result in experiment [1], in [2], in [5], in [6] and in [9] was “inactive” throughout. Besides, in [18], the Potency is 11.9 µM (active).

As to `CC(C)(O)c1ccc(CNC(=O)c2cccnc2Oc2ccc3nonc3c2)cc1`, the Potency result in [1], in experiment [2], in [14], in experiment [4], in [5] and in experiment [6] was “inactive” in each case. Besides, the Potency result in [7], in [8], in experiment [9], in experiment [10], in experiment [11] and in experiment [15] was “inactive” in each case.

Take `CCCCCCCCOc1ccc(C(=O)O)cc1`: the Potency result in experiment [1], in experiment [2], in [14], in experiment [4], in [7] and in experiment [9] was “inactive” in each case. Moreover, the Potency entry in experiment [16], in [11], in [18] and in experiment [15] was “inactive” throughout. Moreover, the Potency in [8] was 7.67 µM (active).
